By AC50 is commonly meant the concentration at which the activity in the assay is half-maximal. A word on the viability: it is the share of living cells, or the viability signal relative to a control.

Assay [1] in a line: liver-stage malaria parasite load reduction – cell-based, known kinase inhibitor set, luminescence, hepatoma host viability (AID 624392).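 Also: infected cells incubated roughly two days before readout.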 The settings on record: Plasmodium liver stage in hepatoma cells, luciferase luminescence, concentration not given here; liver cell % of control: measured here: host liver cell viability; parasite % of control: stronger effect = lower value.
The nature of assay [2]: altered dexamethasone sensitivity, NF-kB reporter, cell-based, luciferase, IL-1B stimulus (AID 624486).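 As to percent of negative control (+Dex): 100% = mean signal of vehicle control wells on the plate.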 The conditions noted are these: IL-1B + dexamethasone, luminescence; percent of negative control (+Dex): actives lie on both sides, concentration not given here; z-score: measured here: IL-1B alone, no Dex.
The nature of assay [3]: C. elegans survival during P. aeruginosa infection – whole organism (AID 651566).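 Also: tested at 14 µM; sign flipped so higher z means a lower ratio.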 The conditions noted are these: C. elegans killed by P. aeruginosa, survival ratio.
Assay [4] is described as follows: pro-inflammatory signaling induction in mouse macrophages – cell-based, murine, luminescence (AID 652131). The conditions noted are these: murine macrophage pro-inflammatory reporter, stronger effect = higher value.
For assay [5], the target named is Cellular tumor antigen p53 (Homo sapiens) (UniProt P04637). Kind of assay: GFP-p53 level modulators in HPV16+ cells – imaging, known kinase inhibitor set, EGFP/DsRed ratio (AID 1053116).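 Also: cells exposed to compounds for 24 h at 37 °C before reading.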 The conditions noted are these: GFP-p53 stability, stronger effect = higher value; EGFP object count: measured here: GFP-p53 positive objects count.
Assay [6] in a line: inducers of IRF3 signaling, differentiated THP-1 – cell-based, PMA-stimulated THP-1, luminescence (AID 1053176). The settings on record: PMA-differentiated THP-1, IRF3 reporter luminescence; stronger effect = higher value.
The nature of assay [7]: MELAS cybrid and Rieske KO viability enhancers – cell-based, MELAS cybrids, Rieske KO mouse fibroblasts, CellTiter-Glo, primary screen (AID 1508586;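 active = mean z-score across replicates of 1.96 or higher in either the MELAS or the Rieske mutant cell line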;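 also: z relative to plate mean and SD of compound and empty wells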). The conditions noted are these: low glucose. (In ATP-based viability assays light output follows the ATP content of the culture.)
Assay [8] can be described thus: viability loss in pontine glioma line – cell-based, SU-DIPG-XVII, MIPE5.0, CellTiter-Glo, qHTS, dose response (AID 1347060; cut-off not given, nearly all actives have AC50 up to about 26 µM;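 also: cells exposed to compound for 48 hours before viability readout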). The settings on record: CellTiter-Glo ATP luminescence.
A short description of assay [9]: viability loss in pontine glioma line – cell-based, SU-DIPG-XXV, MIPE5.0, CellTiter-Glo, qHTS, dose response (AID 1347065; cut-off not given, nearly all actives have AC50 up to about 26 µM;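 also: cells exposed to compound for 48 hours before ATP readout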). The settings on record: CellTiter-Glo ATP luminescence.
A short description of assay [10]: JHH-DIPG-1 glioma cell viability, MIPE5.0 library, CellTiter-Glo luminescence, qHTS (AID 1347067; cut-off not given, nearly all actives have AC50 up to about 26 µM;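 also: cells exposed to compound for 48 hours before readout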). The settings on record: JHH-DIPG-1 glioma viability, CellTiter-Glo ATP luminescence.
A short description of assay [11]: P. berghei load reduction in hepatocytes – cell-based, HepG2, luciferase luminescence, HepG2 viability, primary screen (AID 624349; in the data active = parasite load remaining mostly below about 12%, no sharp cut-off; inactive = mostly above about 10%;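 also: 100% = mean of DMSO negative control wells on the same plate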). The conditions noted are these: P. berghei liver stage in HepG2, luciferase luminescence, concentration not given here; parasite load remaining: stronger effect = lower value; viability: measured here: HepG2 viability without parasites.
The nature of assay [12]: viability loss with induced miR-34 in A549 – imaging, A549 dox-inducible miR-34, nuclei and caspase counts, primary screen (AID 1347080;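 active = compounds whose cell count with miR-34 switched on is under 0.7 times the count with it off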). The conditions noted are these: A549 miR-34 inducible, Hoechst nuclei count, 48 h.
[13] abbreviates: MELAS cybrid survival, CellTiter-Glo 48 h, stronger effect = higher value.
Where [14] appears, read: Rieske KO mouse fibroblast survival, CellTiter-Glo 72 h.

Where “and” joins values, the source holds several entries; their conditions need not be identical. Equal entries are not always repeated. Records with an inconclusive call do not appear. A structure can be active in one record and inactive in another. Calls of active or inactive are those of the source. Unless noted, no rule for the calls is given here.

Sequence of Cellular tumor antigen p53 (Homo sapiens) (P04637 whole entry, looked up): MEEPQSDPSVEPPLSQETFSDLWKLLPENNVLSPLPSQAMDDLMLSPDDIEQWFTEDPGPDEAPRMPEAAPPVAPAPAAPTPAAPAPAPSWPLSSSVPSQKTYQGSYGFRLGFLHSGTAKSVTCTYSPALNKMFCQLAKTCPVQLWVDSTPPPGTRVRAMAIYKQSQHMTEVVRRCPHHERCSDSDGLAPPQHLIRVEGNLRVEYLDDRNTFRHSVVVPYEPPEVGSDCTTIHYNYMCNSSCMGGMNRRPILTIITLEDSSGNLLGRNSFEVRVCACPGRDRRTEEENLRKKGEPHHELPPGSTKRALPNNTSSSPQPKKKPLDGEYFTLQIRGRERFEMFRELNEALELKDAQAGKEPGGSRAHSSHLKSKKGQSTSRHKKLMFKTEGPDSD

In assay [1], `CC1=C(C(=O)Nc2ccc3[nH]ncc3c2)C(c2ccc3ccccc3c2)CC(=O)N1` (configuration not stated) came in with a liver cell % of control of 109%. Moreover, the parasite % of control in assay [1] was 30% (inactive). In addition, the percent of negative control (+Dex) in [2] is 79% (inactive). Also, the z-score in [2] was -1.06; in assay [3], -0.24 (inactive); in assay [4], 0.091 (inactive); in [7] (setting [13]), 0.693 (inactive); in assay [7] (setting [14]), -0.221. Further, the EGFP object count in assay [5] was found to be 3. Further, in assay [5], the EGFP/DsRed ratio is 0.432 (inactive). Also, the fraction signal in [6] was -0.014 (inactive).

For `COc1ccc(-c2oc3ncnc(N)c3c2-c2ccc(NC(=O)Nc3cc(C(F)(F)F)ccc3F)cc2)cc1`, the liver cell % of control in assay [1] amounted to 50%. Moreover, the parasite % of control in assay [1] is 186% (inactive). The percent of negative control (+Dex) in assay [2] is 93.5% (inactive). Moreover, the z-score was -2.24 in [2]; 0.785 (inactive) in [3]; -0.472 (inactive) in assay [4]; -1.1 (inactive) in assay [7] (setting [13]); -0.0748 in assay [7] (setting [14]). Further, the EGFP object count in [5] was determined as 6. The EGFP/DsRed ratio in assay [5] was 0.0596 (inactive). The fraction signal in assay [6] is 0.007 (inactive). Further, the AC50 was 3.72 µM (active) in assay [8], 1.66 µM (active) in assay [9] and 9.34 µM (active) in assay [10].

Regarding `Nc1nccc(-c2c(-c3ccc(F)cc3)ncn2C2CCNCC2)n1`, in assay [11], the parasite load remaining is 50.2% (inactive) and the viability was 61.1%. Besides, in [1], the liver cell % of control is 79.4% and 93.7%; the parasite % of control is 77.2% (inactive) and 61.2% (inactive). Moreover, in assay [2], the percent of negative control (+Dex) is 136% (inactive) and 118% (inactive); the z-score was 1.59 and 1.56. Besides, the z-score in [3] was -0.995 (inactive) and 0.19 (inactive). Further, the z-score in [4] is 15.2 (active) and 4.36 (inactive). Moreover, in assay [5], the EGFP object count was 12.5 and 3; the EGFP/DsRed ratio was 0.0782 (inactive) and 0.0295 (inactive). Further, the fraction signal in assay [6] is 0.0105 (inactive) and -0.008 (inactive). Also, in assay [7] (setting [13]), the z-score was -0.885 (inactive) and -0.815 (inactive). The z-score in assay [7] (setting [14]) is 0.00861 and -0.488.

The molecule `CCS(=O)(=O)c1ccc(OC)c(Nc2nccc(N(C)c3ccc4c(C)[nH]nc4c3)n2)c1` showed a liver cell % of control in assay [1] of 95.1%. Also, in assay [1], the parasite % of control is 145% (inactive). In [2], the percent of negative control (+Dex) is 92% (inactive). Further, the z-score in assay [2] is -0.36; in assay [3], -0.175 (inactive); in assay [4], 2.99 (inactive); in [7] (setting [13]), 1.33 (inactive); in assay [7] (setting [14]) it was 0.00494. The EGFP object count in assay [5] was 2.5. Also, in [5], the EGFP/DsRed ratio was 0.0751 (inactive). For the same molecule, in assay [6], the fraction signal was -0.01 (inactive).

With `Cn1cc(C2=C(c3cn(CCCN)c4ccccc34)C(=O)NC2=O)c2ccccc21`, in assay [1], the liver cell % of control turned out to be 148% and the parasite % of control was 23.2% (inactive). In addition, in [2], the percent of negative control (+Dex) was 104% (inactive) and the z-score was -0.65. Also, in assay [5], the EGFP object count turned out to be 39 and the EGFP/DsRed ratio is 0.871 (inactive). The fraction signal in assay [6] is -0.0135 (inactive). Besides, in [12] (stronger effect = lower value, cell number ratio, induced over uninduced), the fold change is 1.52 (inactive). In [12] (measured here: relative caspase fold change +Dox/-Dox), the fold change turned out to be 0.871. The molecule also gave a cell count in [12] (measured here: total cells with miR-34 induction, stronger effect = lower value) of 5190. Besides, the cell count in [12] (measured here: total cells without miR-34 induction) worked out at 3420.

In the case of `FC(F)(F)c1cccc(Nc2nccc(-c3cnn4nc(-c5ccccc5)ccc34)n2)c1`, the liver cell % of control in assay [1] is 97.2%. Further, the parasite % of control in [1] was 79.6% (inactive). The percent of negative control (+Dex) in [2] was 86.5% (inactive). Moreover, the z-score in assay [2] was -0.085; in [3], 1.3 (inactive); in assay [4] it was -0.793 (inactive); in [7] (setting [13]), 1.22 (inactive); in assay [7] (setting [14]) it was -0.183. For the same molecule, in [5], the EGFP object count turned out to be 4.5. Also, the EGFP/DsRed ratio in [5] was 0.154 (inactive). The fraction signal in assay [6] is -0.0005 (inactive).

In turn, `COc1ccc(-c2ccc3c(NC(=O)C4CC4)n[nH]c3n2)cc1` showed a liver cell % of control in assay [1] of 119%. Also, the parasite % of control in assay [1] is 77.2% (inactive). Further, in assay [2], the percent of negative control (+Dex) was 130% (inactive). Moreover, the z-score in assay [2] is 2.11; in assay [3], 0.15 (inactive); in assay [4] it was 2.53 (inactive); in [7] (setting [13]), 1.36 (inactive); in [7] (setting [14]), 0.0157. Besides, in assay [5], the EGFP object count worked out at 6. Further, in assay [5], the EGFP/DsRed ratio is 0.0694 (inactive). The fraction signal in [6] was 0.0035 (inactive).

The values above are taken from PubChem BioAssay.
